Among the data in the supplement of paper PMC6555819 are PBM binding z-score values, retold here.

The test has as its system VDR:RXRa (NR concentration 270 nM, RXRa partner concentration 90 nM). As to the kind of experiment: PBM binding z-score (relative to random genomic background probes); higher = stronger binding; sequences stand for … in GC…GCGATTGACAGCGTAGAATGAAGG
Here is the method: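 Protein-binding microarray (Agilent 4x180K custom design, double-stranded 60-nt probes: 5' GC cap, 34-nt variable region, 24-nt constant primer region; full probe sequence given). Purified or IVT nuclear receptor:RXRα heterodimers (3:1 NR:RXRα, mostly 270:90 nM) or homodimers were incubated for 1 h in PBS with 2% milk and no ligand, then detected with Alexa488 antibodies. Fluorescence from o1-orientation probes (~5 replicates averaged) was converted to z-scores against 500 random hg19 background probes. Variable regions are seed direct-repeat (DR0–DR5) sites, all their single-nucleotide variants and half-site ablations.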
Take GTGCCAAGGTGAATAGGTCGTTGATGAGTAGGCG: the PBM binding z-score was 0.576. The sequence ATCTGTAGGTAACAAGTTCAGTGAAAGAGAGGAC registered a PBM binding z-score of 2. Next, CCGACTGGGGCAAGGTTACCATAACGCACAGCCA: 0.0411. Consider CCTGCTAGGTCATTGTCAGCTAATCTACAGTATG, for which the PBM binding z-score was found to be 1.66. Sequence GCATATAGGTCATACAAGGTGAAAGTCCGATTGT returned a PBM binding z-score of 4.55. TGTCAAAGTTCAAATGTAACGTAAGTATCCACAC: the PBM binding z-score is 4.57.

Regarding TAGCCTAGGTCATTGGGCCAGTATGGTACGCATC, the PBM binding z-score was found to be 2. Sequence TTACCAAGGTGAGCTGAGGTCATTGATCCAACTC yielded a PBM binding z-score of 5.79. ATCTCTAGGTAAGACTCAGTTCACTGAAGAACGC showed a PBM binding z-score of 1.74. With CCTCGGAGAACAACAGGAGGTCAGAGCTGCCAGA, the PBM binding z-score was 1.47. As for TCTTGTAGATCAATAGAGGTCAAGAAAGTGCGCT, the PBM binding z-score is 4.77. Take ATCTGTAGGTAAAAGTTCAGTGAATCCCGAGGAT: the PBM binding z-score came out at 1.27.

GCTAGGTGGTCAGTAAAAGGTCACACACCGGTCG yielded a PBM binding z-score of 4.22. Next, AGTCAAAGTTCATCTAGGTAACGTGAGATATGCT: 5.17; GCTTGTAGATCAAGGTTATGAAAGACTAAGCTAA: 0.325.

In turn, GCTGCTAGGTCAACTGTTGGTCAGCTAAAGCTCG registered a PBM binding z-score of 1.39. TTAACAAGGTGAGCTGAGGTCGTTGATCCAACTC yielded a PBM binding z-score of 4.08. As for CTGCCAAGGTGAACAAGGTCGTTGATTACTATTC, the PBM binding z-score turned out to be 5.88. For the sequence GGAACGAGGGCATTCGTGTTGATAGCATGGCGAT, the PBM binding z-score came to 1.6. For the sequence TAGCCTAGGGCATGGGCCAGTATACCACGCGAAC, the PBM binding z-score was -0.452.

For the sequence GCAGTCAGGTGAAACGCAGGTAACTCAGGGTGGC, the PBM binding z-score was -0.464.

For TCGAGTAGGATAGTCGGGGCATTCAGCCAACATA, the PBM binding z-score is -0.319.

Sequence TCATATAGGTAATACTGGTGAAAGTCGGCATCTA yielded a PBM binding z-score of 0.963. For ATATGTTGGTTAAGGGTCATTCAGGTTGGTTCGC, the PBM binding z-score amounted to 5.55. Regarding GCTACTGGGGCATCAGCAGGTTACCATAACTTAA, the PBM binding z-score came to 0.0562. Consider ATCTCTAGGTAACAGGTTCAGTGAAAGAGAGGAC, for which the PBM binding z-score turned out to be 1.95.

In the case of CGTCCAAGGTCATAGGAGGTCAGAGAAGACAGAT, the PBM binding z-score worked out at 6.67.

With ATACCAAGGTGATCGTGAGGTCCTTGATACTAAC, the PBM binding z-score came to 0.32.

GCTTGTAGATCAAGGTTAGGAAAGACTAAGCTAA: the PBM binding z-score was -0.45.

For the sequence TCTATTAGTTGATTTGGGCAACCGAAACAGCGGA, the PBM binding z-score amounted to 0.688. Next, TGAATGAGGCTATAAGATCAGGGAACGTTGCAAA: -0.38. Sequence AGAATGAGGTTAAGATCGGGGAAACAGAATACAT yielded a PBM binding z-score of 1.18. ATATCTAGGTTATCGGGTCATTCAGTTTGCGCAT came in with a PBM binding z-score of 5.12.

For ACTGGCAGGCCAAGGGTCACTCAAGATTAGTCCG, the PBM binding z-score was found to be 2.69. Next, ATTTCTAGGTAACCAAGTTCAGTGAATGCCGAAC: 4.22.

As for GCGACTGGGGCAAAGCAGGTTAGCATAAGGTTGG, the PBM binding z-score was -0.429. In turn, ATATGCAGGTTAGCTGGGGTCATTCAGACTAGGC registered a PBM binding z-score of 6.21. Take ACAGACAGGTGAGTGAAGGTAGCTCAGCTGGACG: the PBM binding z-score is -0.56.

Consider ATACCAAGGTGATCGCGAGGTCGTTGATACTAAC, for which the PBM binding z-score was 3.37. Next, CCGACTGGGGCATAAGGTTACCCTAAGCCAGCCC: 0.27.
